Data from PubChem BioAssay (NCI).
Compounds without any hit were thinned out: in the full panel of roughly 79,000, 15% have a hit. Calls of active or inactive are those of the source. No stated cut-off is given here; in the data, active means growth inhibition above about 70%; inactive means the rest.

Columns and labels:
[1] = NCI Yeast Anticancer Drug Screen. Data for the rad52 strain (AID 147);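 further: 0% = growth of vehicle-treated control cultures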; details: S. cerevisiae rad52 mutant growth inhibition, active compounds read high
Summary of the method: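 DNA repair-defective yeast; compound exposure; growth scored against vehicle controls.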

[2] = NCI Yeast Anticancer Drug Screen. Data for the wt1 strain (AID 149);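 further: 0% = growth of vehicle-treated wt1 cultures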; details: S. cerevisiae wt1 strain (SPY 50644) growth inhibition, active compounds read high
Summary of the method: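 Growth inhibition read against vehicle controls after compound exposure of the wt1 yeast strain.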

[3] = NCI Yeast Anticancer Drug Screen. Data for the mgt1 strain (AID 153); details: S. cerevisiae mgt1 mutant growth inhibition, active compounds read high
Summary of the method: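 Growth inhibition relative to vehicle controls was scored for the mgt1 yeast strain after compound exposure.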

[4] = NCI Yeast Anticancer Drug Screen. Data for the rad50 strain (AID 155);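 further: 0% = growth of vehicle-only cultures of the same strain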; details: S. cerevisiae rad50 strain growth inhibition, active compounds read high
Summary of the method: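 Readout: growth inhibition relative to vehicle-treated cultures. Compound exposure was carried out in a genetically defined yeast strain deficient in DNA damage repair.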

[5] = NCI Yeast Anticancer Drug Screen. Data for the mec2-1 strain (AID 157); details: S. cerevisiae mec2-1 strain, active compounds read high
Summary of the method: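 Growth inhibition is read against vehicle-treated controls after compound exposure of the mec2-1 yeast strain, which is defective in DNA damage repair or cell cycle control.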

[6] = NCI Yeast Anticancer Drug Screen. Data for the rad14 strain (AID 159);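 further: 0% = growth of vehicle-treated control cultures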; details: S. cerevisiae rad14 strain growth inhibition, active compounds read high
Summary of the method: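 Growth inhibition vs vehicle controls; genetically altered yeast strain (DNA damage repair defect) treated with test compounds.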

[7] = NCI Yeast Anticancer Drug Screen. Data for the sgs1 mgt1 strain (AID 161);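 further: 0% = growth of cultures given vehicle only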; details: S. cerevisiae sgs1 mgt1 strain, active compounds read high
Summary of the method: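 Compounds are added to genetically altered yeast, and growth is compared with cultures given vehicle alone to give percent inhibition.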

[8] = NCI Yeast Anticancer Drug Screen. Data for the CLN2oe strain (AID 163);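 further: 0% = growth of vehicle-only control cultures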; details: S. cerevisiae CLN2oe strain, active compounds read high
Summary of the method: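 Compound-treated yeast; growth vs vehicle ctrl = % inhibition. Genetically altered strain (cell-cycle control).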

[9] = NCI Yeast Anticancer Drug Screen. Data for the cln2 rad14 strain (AID 165);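 further: 0% = growth equal to vehicle treated cultures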; details: S. cerevisiae cln2 rad14 strain, active compounds read high
Summary of the method: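 Growth inhibition, relative to vehicle-treated controls, is the read-out. The test organism is a yeast strain with defined genetic alterations, cln2 rad14.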

[10] = NCI Yeast Anticancer Drug Screen. Data for the bub3 strain (AID 167); details: S. cerevisiae bub3 mutant strain, active compounds read high
Summary of the method: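 Readout: yeast growth inhibition, expressed relative to vehicle-only wells. The test organism is a mutant strain from a panel with lesions in DNA repair or checkpoint genes.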

[11] = NCI Yeast Anticancer Drug Screen. Data for the wt2 strain (AID 169);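 further: 0% = growth of vehicle-treated yeast cultures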; details: S. cerevisiae wt2 strain growth inhibition, active compounds read high
Summary of the method: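 Compound exposure of yeast; growth compared with vehicle controls; inhibition reported.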

[12] = NCI Yeast Anticancer Drug Screen. Data for the mlh1 strain (AID 171);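 further: 0% = growth of vehicle-treated control cultures of the same strain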; details: S. cerevisiae mlh1 strain growth inhibition, active compounds read high
Summary of the method: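 Compounds are applied to a genetically altered yeast strain, and its growth is compared with that of vehicle-treated cultures to give percent inhibition.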

[13] = NCI Yeast Anticancer Drug Screen. Data for the sgs1 strain (AID 173);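 further: 0% = growth of vehicle-only control cultures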; details: S. cerevisiae sgs1 mutant, active compounds read high
Summary of the method: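 Compounds applied to genetically altered yeast; growth compared with vehicle-treated cultures to give % inhibition.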

[14] = NCI Yeast Anticancer Drug Screen. Data for the mlh1 rad18 strain (AID 175); details: S. cerevisiae mlh1 rad18 strain growth inhibition, active compounds read high
Summary of the method: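 Cells of a genetically altered yeast strain, deficient in DNA damage repair, were treated with compound. Their growth was then compared with that of vehicle-treated cultures to give inhibition.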

[15] = NCI Yeast Anticancer Drug Screen. Data for the rad18 strain (AID 177); details: S. cerevisiae rad18 mutant growth inhibition, active compounds read high
Summary of the method: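 Compounds are applied to a repair-deficient yeast strain, and growth is compared with that of vehicle-treated cultures to give percent inhibition.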

[16] = at 5.0 µM (retest, dose inferred, filed as 0.5)
[17] = at 50.0 µM (retest, dose inferred, filed as 5.0)

Measured: growth inhibition

O=C1CSC(c2cccc(Cl)c2)N1c1ccc(-c2ccc(-n3c(-c4ccccc4)nc4ccccc4c3=O)cc2)cc1 (stereo not drawn)
inactive: [1]; at 1.2 µM 1% | [1]; at 3.7 µM 5% | [1]; at 11.0 µM 8% | [1]; at 33.0 µM 7% | [1]; at 100.0 µM 18% | [2]; at 1.2 µM 1% | [2]; at 3.7 µM 1% | [2]; at 11.0 µM -1% | [2]; at 33.0 µM -4% | [2]; at 100.0 µM -3% | [3]; at 1.2 µM 1% | [3]; at 3.7 µM 2% | [3]; at 11.0 µM 3% | [3]; at 33.0 µM 25% | [3]; at 100.0 µM 60% | [4]; at 1.2 µM 2% | [4]; at 3.7 µM 6% | [4]; [16] -2% | [4]; at 11.0 µM 7% | [4]; at 33.0 µM 15% | [4]; [17] 61% | [4]; at 50.0 µM 66.8% | [4]; at 100.0 µM 22% | [5]; at 1.2 µM 3% | [5]; at 3.7 µM 4% | [5]; [16] -9% | [5]; at 11.0 µM 6% | [5]; at 33.0 µM 9% | [5]; [17] -26% | [5]; at 50.0 µM 68.5% | [5]; at 100.0 µM 16% | [6]; at 1.2 µM 7% | [6]; at 3.7 µM 9% | [6]; at 11.0 µM 15% | [6]; at 33.0 µM 32% | [6]; at 100.0 µM 47% | [7]; [16] 8% | [7]; at 50.0 µM 43.2% | [8]; at 1.2 µM 13% | [8]; at 3.7 µM 11% | [8]; at 11.0 µM 15% | [8]; at 33.0 µM 15% | [8]; at 100.0 µM 11% | [9]; [16] 31% | [9]; [17] 46% | [9]; at 50.0 µM 41.6% | [10]; at 1.2 µM 5% | [10]; at 3.7 µM 4% | [10]; [16] 10% | [10]; at 11.0 µM 6% | [10]; at 33.0 µM 8% | [10]; at 100.0 µM 29% | [11]; at 1.2 µM 0% | [11]; at 3.7 µM -2% | [11]; at 11.0 µM 0% | [11]; at 33.0 µM 15% | [11]; at 100.0 µM 39% | [12]; at 1.2 µM 1% | [12]; at 3.7 µM 5% | [12]; at 11.0 µM 7% | [12]; at 33.0 µM 24% | [12]; at 100.0 µM 42% | [13]; at 1.2 µM 0% | [13]; at 3.7 µM 2% | [13]; at 11.0 µM 10% | [13]; at 33.0 µM 39% | [13]; at 100.0 µM 57% | [14]; [16] 5% | [15]; at 1.2 µM 0% | [15]; at 3.7 µM 3% | [15]; at 11.0 µM 14% | [15]; at 33.0 µM 22% | [15]; at 100.0 µM 31%
active: [7]; [17] 83% | [10]; [17] 85% | [10]; at 50.0 µM 86.8% | [14]; [17] 85% | [14]; at 50.0 µM 85.1%
